A selection: hits, their analogues and other compounds. The true share with any hit is near 19%.
DT40 TDP1 CPT: DT40-hTDP1 cell growth loss with CPT; chicken DT40 Tdp1-/-;hTDP1 cells + 20 nM CPT, ATP luminescence, 48 h; Potency, µM (highest dose often 46.2 µM), for the others: at the top dose activity change, negative = growth inhibition, usual class: inhibitors; 420,000 tested, 12% active; AID 686979; also: potency is read from the fitted curve at half-maximal effect; nearly all actives have a fitted effect of over 55% in size
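Cell growth measured by CellTiter-Glo luminescence after a minimum 48 h, 37 C compound exposure with 20 nM CPT in Tdp1-knockout DT40 cells stably expressing hTDP1, seeded 400/well; qHTS titration format.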
DT40 TDP1 no CPT: qHTS for Inhibitors of human tyrosyl-DNA phosphodiesterase 1 (TDP1): qHTS in cells in absence of CPT | Potency, µM (top dose mostly 46.2 µM), for the others: at the top dose activity change, negative = growth inhibition, actives largely listed as inhibitors | DT40 Tdp1-/- hTDP1 cells, no CPT, ATP luminescence, 48 h | 420,000 tested, 15% active; also: potency is read from the fitted curve at half-maximal effect; nearly all actives have a fitted effect of over 55% in size
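Seeded 400 DT40-hTDP1 cells/well (vehicle DMSO, no 20 nM CPT); pinned compounds; ≥48 hr at 37 °C; CellTiter-Glo luminescence as viability measure.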
HT1080-NT tox: kills 2HG-producing HT-1080-NT fibrosarcoma cells | Potency, µM (series often up to 46.1 µM), for the others: at the top dose activity, negative = less viability, usual class: cytotoxic | 360,000 tested, 1.6% active | AID 686970 | HT-1080-NT fibrosarcoma viability, CellTiter-Glo ATP luminescence, 48 h;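 also: NT is the 2HG producing partner of a matched IDH1 knockdown line; potency is read from the fitted curve at half-maximal effect; 0% = DMSO-treated cells and -100% = media-only wells without cells; nearly all actives have a fitted effect of over 55% in size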
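Compounds were tested in concentration-response format on HT-1080-NT cells for 48 hours at 37 degrees C. Cell viability came from CellTiter-Glo luminescence; curves were classified by r2, response magnitude and activity.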
IL-1B inflam inh: inflammasome signaling inhibition, IL-1 beta readout | 360,000 tested, 4.7% active | THP-1 LPS/ATP IL-1B secretion, AlphaLISA, 16 h; hits give low values | activity change, % at 57.5 µM | AID 743279; in the data active = activity change below about -50%; inconclusive = mostly about -30% to -49%
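Secreted IL-1B measured by AlphaLISA bead assay after 16 h compound exposure of THP-1 cells; compounds (final up to 57.5 uM) added 1 h before LPS (250 ng/mL) and ATP (1.25 mM) stimulation; lower signal means less secretion.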
HT1080 IDH1KD tx: toxicity to HT-1080 IDH1 knockdown cells (counter line); HT-1080 IDH1 knockdown viability, ATP luminescence, 48 h; Potency, µM (series often up to 46.1 µM), for inactives: top-dose activity, negative = toxicity, hits mostly cytotoxic; 360,000 tested, 2% active; AID 686971;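 also: potency is read from the fitted curve at half-maximal effect; 0% = DMSO wells and -100% = cell-free medium wells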
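HT-1080-IDH1KD cells (IDH1 knocked down), 750/well in RPMI with 5% FBS, treated with compound 48 h at 37 degrees C. Viability by CellTiter-Glo luminescence, normalised to DMSO and no-cell wells; concentration-response curves classed.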
Active calls of the source: *; ? = inconclusive; · = no result shown. Unless noted, calls follow the shape of the dose curve; as a rule, active = well fitted curve in the direction sought with a large enough effect; inconclusive = small, poorly fitted or top-dose-only effect, or another doubt; inactive = no such curve, though single readings can be large; an effect the other way counts as inactive or inconclusive. Unless noted, % is scaled to controls: 0 for no effect and ±100 for the full control effect.

SMILES	DT40 TDP1 CPT	DT40 TDP1 no CPT	HT1080-NT tox	IL-1B inflam inh	HT1080 IDH1KD tx
COc1ccc(N(CC(=O)Nc2ccccc2OC)S(=O)(=O)c2ccccc2)cc1Cl	13µM*	?	-3%	-12	-20%
CCOc1ccc(C(=O)N2CCCCC2CCN2CCOCC2)cc1 (configuration not stated)	8%	0%	·	·	·
CNCc1ccccc1OCC(=O)Nc1ccccc1	2%	-2%	0%	11	0%
CN(C)c1ccc(/C=C/c2cc[n+](C)cc2)cc1	6.5µM*	5.2µM*	-22%	0	?
CC1O[C@@H](O[C@H](C)CC/C=C/C(=O)O)C(O)C[C@H]1O (some centres not stated)	-14%	-4%	4%	18	10%
c1ccc(CCc2cn(C[C@H]3CC[C@@H]([C@@H]4CC[C@H](Cn5cc(CCc6ccccc6)nn5)O4)O3)nn2)cc1	?	15µM*	2%	-4	2%
O=C(CSc1nc(Cc2ccccc2)nc2ccccc12)Nc1nc2c(s1)CCCC2	?	?	-7%	-12	?
C=CCN1C(=O)/C(=C/c2ccc(-c3ccc(F)cc3)o2)SC1=S	-2%	-15%	7%	1	1%
C=CCNC(=O)CN1C(=O)NC(C)(c2ccc(OC)cc2)C1=O (configuration not stated)	23%	-1%	7%	8	2%
COc1ccc(N(C)C(=O)c2cc3c(s2)-c2c(C)cccc2OC3)c(OC)c1	?	21µM*	-9%	-7	-21%
CCOC(=O)C1=C(COC(=O)c2ccccc2[N+](=O)[O-])NC(=O)NC1C (configuration not stated)	22%	-24%	-19%	0	2%
CCOc1ccccc1C(=O)N[C@H](C(=O)OCC(=O)Nc1nnc(-c2ccccc2)o1)C(C)C	16%	-13%	1%	30	-1%
CCOC(=O)c1cc2sccc2n1CC(=O)OC(C)C	-8%	-5%	7%	5	-6%
N/C(=N\O)c1ccc(NC(=O)c2ccc(Br)o2)cc1	18µM*	?	8%	-2	-2%
Clc1cc2nc[nH]c2cc1Cl	2%	-17%	-17%	18	-13%
CCOc1ccc2oc(C(=O)N(C)CCc3ccc(OC)c(OC)c3)c(C)c2c1	21µM*	?	2%	-12	3%
Cc1ccc2nc(N3CCC(C(=O)N4CCN(c5cccc(Cl)c5)CC4)CC3)[nH]c2c1	13µM*	8.2µM*	·	·	·
Cc1ccc2oc(=O)cc(CN3CCN(C/C=C/c4ccccc4)CC3)c2c1	?	16µM*	0%	8	10%
Cc1ccc(C(=O)NCC(=O)Nc2ccc3c(c2)CCC3)cc1C	-4%	-10%	-8%	79	-10%
COc1ccc(-c2nc(CSCC(=O)N3CCC(C(N)=O)CC3)c(C)o2)cc1OC	21%	-2%	1%	0	3%
COc1ccc(NC(=S)Nc2cc(-c3ccccc3)[nH]n2)cc1Cl	22µM*	?	13µM*	?	?
COc1ccccc1NC(=O)C1=C(C)Nc2nc(-c3cccnc3)nn2C1c1ccccn1 (configuration not stated)	?	-23%	2%	-2	5%
CCOC(=O)/C(C#N)=C\c1ccc(OCC(=O)Nc2ccc(C)cc2C)c(OC)c1	4%	?	16%	-11	16%
O=C1CC(N2CCN(c3ccccc3)CC2)C(=O)N1c1cccc(Cl)c1 (configuration not stated)	-3%	-6%	3%	30	2%
CCCCC(=O)Nc1ccc(N2CCN(C(=O)CC)CC2)cc1	-5%	-6%	10%	28	5%
SMILES	DT40 TDP1 CPT	DT40 TDP1 no CPT	HT1080-NT tox	IL-1B inflam inh	HT1080 IDH1KD tx
COc1ccc(S(=O)(=O)N(C)C[C@H]2Oc3ccc(NC(=O)C4CCCCC4)cc3C(=O)N([C@H](C)CO)C[C@@H]2C)cc1	-23%	-27%	-26%	0	3%
CCc1ccc(-c2nc(CCl)cs2)cc1	12µM*	?	-3%	-23	-2%
CC1CN(C)C(C)CC1OC(=O)C(c1ccccc1)c1ccccc1 (configuration not stated)	?	23µM*	-14%	?	-10%
Cc1c(C(=O)NNC(=O)c2ccccc2O)oc2ccc(Br)cc12	21µM*	?	-30%	19	-23%
O=C(c1ccc(-c2nnc(-c3ccccc3)o2)cc1)N1CCCCCC1	10µM*	18µM*	1%	-6	-4%
CCN1C(=O)[C@H]2[C@@H](c3ccc(-c4ccc(C(C)=O)cc4)cc3)N[C@@](Cc3ccccc3)(C(=O)OC)[C@H]2C1=O	13µM*	?	-12%	-20	-4%
COc1ccccc1NC(=O)C1=C(C)Nc2nc(SCc3ccccc3)nn2C1c1ccccn1 (configuration not stated)	8.2µM*	?	·	·	·
CN1CCN(CCC(=O)N2c3ccccc3Sc3ccc(C(F)(F)F)cc32)CC1	?	?	-15%	?	-2%
COc1ccc(N2CCN(C(=O)CCc3nnc4ccc(N5CCC(C)CC5)nn34)CC2)cc1	18µM*	18µM*	-1%	-12	-1%
c1ccc(C(c2ccccc2)N2CC[C@@]3(CCCNC3)C2)cc1	?	26µM*	·	·	·
CCOC(=O)C1(Cc2cccc(Cl)c2)CCCN(C(=O)CCOC)C1 (configuration not stated)	-9%	?	7%	74	2%
Cc1ccc(N(CC2CO2)S(=O)(=O)c2ccc([N+](=O)[O-])cc2)cc1 (configuration not stated)	?	-28%	?	-14	?
NC(=O)CSc1cn(CCNC(=O)c2cccs2)c2ccccc12	-4%	-17%	-6%	41	6%
CCC(=O)c1ccc(OCC(=O)OC(C)C(=O)Nc2c(C)n(C)n(-c3ccccc3)c2=O)cc1 (configuration not stated)	-3%	-31%	1%	-6	4%
CC(=O)N1N=C(c2ccc(C)cc2)OC1c1ccc(Br)cc1 (configuration not stated)	5%	-29%	-12%	-69*	-10%
NS(=O)(=O)c1ccc(NC(=S)N2CCN(c3ccc(Cl)c(Cl)c3)CC2)cc1	6.5µM*	6.5µM*	?	3	?
COc1cc(CNCc2ccccn2)ccc1OCC(=O)NC1CCCCC1	-21%	-24%	8%	14	-9%

Assay outcomes deposited in PubChem BioAssay by National Center for Advancing Translational Sciences (NCATS).
